# Test results: PubChem BioAssay
# The list shows a part of the results. Active and inactive are the calls of the source. Cut-off read from the data, not from the text of the source, unless noted: active = activity above about 50%; inactive = the rest.
# Tests used:
# [1] = HIF-2a driven luciferase blockers, single dose – luminescence, 786-0 RCC cells, confirmation (AID 651580;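 active = mean inhibition across four replicates of at least 40 percent at the single tested concentration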); conditions: HIF-2a luciferase reporter luminescence, overnight, at 18.8 µM, stronger effect = higher value
# [2] = HIF-1a luciferase reporter signal reduction – MiaPaCa-2 cells, single concentration, counter-screen for HIF-2a inhibitor project, confirmation (AID 651589;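 active = mean inhibition of the reporter signal across four replicates at the single tested dose of 50% or more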); conditions: MiaPaCa-2 HIF-1a luciferase reporter, desferoxamine, overnight; at 18.8 µM; stronger effect = higher value
# [3] = NFkB reporter suppression in cystic fibrosis bronchial cells – cell-based, uHTS hits, panel, cytotoxicity readout, dose response (AID 624344); conditions: CF bronchial epithelial cells, PAF-induced NFkB reporter inhibition, with PAF, run 1; at 79 µM (top of the series) unless noted
# [4] = as above; conditions: CF bronchial epithelial cells, PAF-induced NFkB reporter inhibition, with PAF, run 2; at 79 µM (top of the series) unless noted
# [5] = biological target: Tumor necrosis factor receptor superfamily member 10B (Homo sapiens) (UniProt O14763); assay: viability loss of caspase-8 NB7 cells with TRAIL – with/without TRAIL, luminescence panel, confirmation (AID 651596); conditions: NB7 neuroblastoma + caspase-8, TRAIL sensitization, NB7 Caspase-8, with TRAIL, mean of runs, at 10 µM, stronger effect = higher value
# [6] = as above; conditions: NB7 neuroblastoma + caspase-8, without TRAIL, NB7 Caspase-8, without TRAIL, mean of runs, at 10 µM
# [7] = biological target: Tumor necrosis factor receptor superfamily member 10B (Homo sapiens) (UniProt O14763); assay: compound enhancement of TRAIL-induced cell killing – NB7 cells plus caspase-8, luminescence, panel, dose response (AID 652002); conditions: NB7 neuroblastoma +caspase-8, TRAIL sensitization, luminescence viability, NB7+Caspase-8, with TRAIL, run 1; at 12.5 µM (top of the series)
# [8] = biological target: Tumor necrosis factor receptor superfamily member 10B (Homo sapiens) (UniProt O14763); assay: as above; conditions: NB7 neuroblastoma +caspase-8, TRAIL sensitization, luminescence viability, NB7+Caspase-8, with TRAIL, run 2; at 12.5 µM (top of the series)
# [9] = as above; conditions: NB7 neuroblastoma +caspase-8, no TRAIL, compound-alone cytotoxicity counter-screen, luminescence viability, NB7+Caspase-8, run 1; at 12.5 µM (top of the series) unless noted
# [10] = as above; conditions: NB7 neuroblastoma +caspase-8, no TRAIL, compound-alone cytotoxicity counter-screen, luminescence viability, NB7+Caspase-8, run 2; at 12.5 µM (top of the series) unless noted
# Chain of Tumor necrosis factor receptor superfamily member 10B (Homo sapiens) (O14763 whole entry, looked up): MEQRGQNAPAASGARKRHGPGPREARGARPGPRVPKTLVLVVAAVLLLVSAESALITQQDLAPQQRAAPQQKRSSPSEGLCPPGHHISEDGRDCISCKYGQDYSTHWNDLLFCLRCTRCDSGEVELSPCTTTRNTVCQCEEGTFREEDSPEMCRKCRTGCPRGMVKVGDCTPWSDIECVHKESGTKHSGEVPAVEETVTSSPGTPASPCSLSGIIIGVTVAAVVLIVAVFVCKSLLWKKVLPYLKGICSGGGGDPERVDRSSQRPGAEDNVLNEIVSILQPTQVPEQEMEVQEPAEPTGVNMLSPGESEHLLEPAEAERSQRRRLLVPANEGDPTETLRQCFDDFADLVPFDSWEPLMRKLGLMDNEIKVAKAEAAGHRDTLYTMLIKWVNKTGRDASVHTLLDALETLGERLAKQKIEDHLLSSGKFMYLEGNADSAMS
smiles,measurement,setting,value
O=[N+]([O-])/C=C/c1ccc2c(ccn2Cc2ccccc2)c1,inhibition,[1],45.4% (active)
same,inhibition,[2],104% (active)
O=Nc1ccc(NO)c2ccccc12,inhibition,[3],77.1% [at 39.5 µM]
same,inhibition,[4],48.9%
same,activity,[5],79.8%
same,activity,[6],47.2%
same,"activity, % sensitization",[7],19%
same,"activity, % sensitization",[8],40.7%
same,"activity, % sensitization",[9],39.7%
same,"activity, % sensitization",[10],31.2%
Cc1ccc(NC(=S)NC(NC(=O)Cc2cccc3ccccc23)C(Cl)(Cl)Cl)cc1 (centres undefined),inhibition,[1],-32.9% (inactive)
same,inhibition,[2],98.7% (active)
CCOC(=O)c1sc(NC(=O)c2cccc(S(=O)(=O)N3CCc4ccccc43)c2)c(C#N)c1C,inhibition,[3],79.6%
same,inhibition,[4],80.5%
same,activity,[5],53.4%
same,activity,[6],41.3%
same,"activity, % sensitization",[7],29.7%
same,"activity, % sensitization",[8],-18%
same,"activity, % sensitization",[9],1.22%
same,"activity, % sensitization",[10],-10%
O=C(c1cc(-c2ccc(Cl)cc2Cl)on1)N1CCOCC1,activity,[5],53.3%
same,activity,[6],60.3%
CCOC(=O)C1=C(C)OC(=Cc2ccc(OC)cc2)C1=O,activity,[5],70.6%
same,activity,[6],70%
CC(C)(C)c1ccc(/C=C/C(=O)NC2=NCCS2)cc1,activity,[5],49.7%
same,activity,[6],41.9%
Oc1ccc(-c2nnc(SCC3CCCCC3)o2)cc1,activity,[5],70.1%
same,activity,[6],84.3%
Cc1cccc(NC(=O)c2onc3c2CCCC3)n1,activity,[5],85.6%
same,activity,[6],89.4%
O=C1CCC(=O)N1c1ccc(-c2nc3ccccc3s2)cc1,activity,[5],76.8%
same,activity,[6],41%
C=CCn1c(C)cc(C(=O)CN2C(=O)c3ccccc3C2=O)c1C,activity,[5],60.2%
same,activity,[6],57.3%
O=C(CCN1C(=O)NC2(CCCC2)C1=O)Nc1ccc(-c2nc3ccccc3s2)cc1,activity,[5],52.2%
same,activity,[6],44.5%
Cc1ccc2nc(-c3ccccc3)nn2c1,activity,[5],83.9%
same,activity,[6],80.3%
Clc1ccc(-n2ncc3c(N4CCCCCC4)ncnc32)cc1,activity,[5],78%
same,activity,[6],74.8%
Cc1nn(-c2ccccc2)c(/N=C/c2ccc(O)cc2)c1-c1ccccc1,activity,[5],39.1%
same,activity,[6],13.9%
O=C(Nc1nc(=O)c2ccccc2s1)c1ccc(Cl)cc1,activity,[5],66.1%
same,activity,[6],72.6%
O=C(Nc1ncc(Cc2ccccc2)s1)c1cccs1,activity,[5],74.1%
same,activity,[6],75%
Cc1ccc(NC(=O)c2nc(S(=O)(=O)Cc3ccccc3)ncc2Cl)cc1,activity,[5],83.5%
same,activity,[6],96.1%
O=C(N/N=C/c1ccccc1)c1ccc2c(c1)OCO2,activity,[5],61.2%
same,activity,[6],56.1%
COc1ccccc1N1CCN(C2=Nc3cccc4cccc2c34)CC1,activity,[5],63.1%
same,activity,[6],58.2%
COc1ccc(C[C@H](N)C(=O)N[C@H]2[C@@H](O)[C@H](n3cnc4c(N(C)C)ncnc43)O[C@@H]2CO)cc1,activity,[5],98.4%
same,activity,[6],99.2%
CCCc1ccc(-c2cc(C(=O)Nc3ccc([N+](=O)[O-])cn3)c3ccccc3n2)cc1,activity,[5],43.2%
same,activity,[6],33.6%
O=C(CC(Nc1ccc(F)cc1)C(=O)O)c1ccccc1 (centres undefined),activity,[5],63.3%
same,activity,[6],53.1%
C=CCc1ccccc1OCC(=O)N/N=C/c1ccc(OC(C)=O)cc1OC(C)=O,activity,[5],-0.55%
same,activity,[6],27.2%
CCOC(=O)c1sc2nc(-c3ccccc3)ccc2c1N,activity,[5],76.1%
same,activity,[6],66.1%
O=C(Nc1ccc(NC(=O)c2ccco2)nc1)c1ccco1,activity,[5],71.2%
same,activity,[6],61.5%
Cc1c(C)c2ccc(OCC(=O)Nc3nccs3)cc2oc1=O,activity,[5],58.4%
same,activity,[6],57.8%
COCC(C)n1c(C)cc(C(=O)COC(=O)c2n[nH]c3ccccc23)c1C (centres undefined),activity,[5],58.5%
same,activity,[6],51.9%
Clc1nc2ccccc2cc1/C=N/Nc1nc2ccccc2[nH]1,activity,[5],86.2%
same,activity,[6],81.5%
O=C(Nc1nc2ccccc2[nH]1)c1ccccc1OC(F)F,activity,[5],76%
same,activity,[6],82.2%
COc1ccc2c(c1OC)C(=O)OC2Nc1nc(-c2ccc(-c3ccccc3)cc2)cs1 (centres undefined),activity,[5],47.4%
same,activity,[6],49.4%
O=C(Nc1nc2ccccc2n1CCN1CCCCC1)C1CCCCC1,activity,[5],56.6%
same,activity,[6],54.1%
Cc1cccc(NC(=O)c2ccc3c(Cl)c4c(nc3c2)CCCC4)n1,activity,[5],77.1%
same,activity,[6],80%
CCc1ccc(-c2ccc(SCC(=O)NCC3CCCO3)nn2)cc1 (centres undefined),activity,[5],52.9%
same,activity,[6],62.2%
CCN(CC)c1ccc(NC(=O)c2ccco2)cc1,activity,[5],53.6%
same,activity,[6],50.3%
C#Cc1cc(N2CCN(C(=O)c3ccoc3)CC2)n2nc(-c3cccc(Cl)c3)cc2n1,activity,[5],98.4%
same,activity,[6],97.3%
Cc1cc(N)n2nc(-c3ccccc3)cc2n1,activity,[5],77.2%
same,activity,[6],68.2%
CCOc1ncccc1C(=O)OCC(=O)Nc1ccc(-c2nc3ccc(C)cc3s2)cc1,activity,[5],60.9%
same,activity,[6],67%
CCN1CCN(c2ccc(S(=O)(=O)N3CCCCC3)cc2NC(=O)c2ccc([N+](=O)[O-])o2)CC1,activity,[5],59.8%
same,activity,[6],61.9%
CCc1ccc(C(=O)Nc2cc(C)ccc2F)s1,activity,[5],-9.2%
same,activity,[6],27.4%
Cn1c(=N)n(CC(=O)c2ccc(F)cc2)c2ccccc21,activity,[5],75.8%
same,activity,[6],67.5%
